A selection: hits, their analogues and other compounds. The true share with any hit is near 2.8%.
SNCA viab count – cell viability loss counter-screen | HEK-293-SNCA-luc viability, GF-AFC fluorescence, 24 h | Potency, µM (top dose mostly 57.1 µM), for inactives: at the top dose activity change, negative = cytotoxicity, usual class: cytotoxic | AID 1671193 | hit rate 0.12% among 150,000;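 note: potency is the fitted concentration of half-maximal effect; 0% = DMSO-treated cells and -100% = medium-only wells without cells; nearly all actives have a fitted effect of over 30% in size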
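HEK-293-SNCA-luc cells (1500/well) plated 24 h, then exposed 24 h to a dilution series; GF-AFC added 30 min at 37C, fluorescence 405/540 nm; normalised to medium-only and DMSO wells, Hill fit.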
SNCA expr inhib – inhibitors of alpha-synuclein (SNCA) gene expression; HEK-293 SNCA-luciferase knock-in, luminescence, 24 h; Potency, µM (doses to about 57.2 µM), without a hit: top-dose activity change, negative = inhibition, usual class: inhibitors; AID 1671194; hit rate 0.17% among 140,000;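 note: potency is the fitted concentration of half-maximal effect; plate controls were DMSO cells for no effect and cell-free wells for full effect; nearly all actives have a fitted effect of over 45% in size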
IP6K1 inhibitor – IP6K1 kinase inhibition; activity change, % (series mostly up to about 58 µM); hit rate 0.81% among 140,000; Q92551; IP6K1 kinase, ADP-Glo luminescence, 2 h; hits give low values; in the data active = activity change below about -25%; note: % is set by controls: 0 for no effect and ±100 for the full control effect
Target sequence (Q92551 whole entry, looked up): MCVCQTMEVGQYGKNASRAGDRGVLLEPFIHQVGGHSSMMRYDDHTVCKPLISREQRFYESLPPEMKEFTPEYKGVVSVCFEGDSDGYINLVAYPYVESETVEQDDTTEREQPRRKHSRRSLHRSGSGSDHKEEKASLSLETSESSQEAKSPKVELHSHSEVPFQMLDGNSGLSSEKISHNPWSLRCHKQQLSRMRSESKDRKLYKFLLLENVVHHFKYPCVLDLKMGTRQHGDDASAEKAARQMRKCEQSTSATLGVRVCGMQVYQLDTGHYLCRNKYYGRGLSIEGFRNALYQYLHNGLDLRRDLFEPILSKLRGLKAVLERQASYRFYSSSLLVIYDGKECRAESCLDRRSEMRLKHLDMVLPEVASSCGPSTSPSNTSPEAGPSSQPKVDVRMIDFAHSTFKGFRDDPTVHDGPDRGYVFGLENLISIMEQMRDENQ
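ADP-Glo luminescence measures ADP made by human IP6K1 during a 2 h RT reaction with ATP/IP6 (mix at 1.3 mM/130 uM); top library doses 57.5 and 19.1 uM final.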
KDM5B inh – inhibitors of human KDM5B histone demethylase | Q9UGL1 | KDM5B demethylase, FDH-coupled NADH fluorescence (FDH is formaldehyde dehydrogenase) | Potency, µM (titrated, usually from 57.7 µM), most hits filed as inhibitors | hit rate 2.6% among 220,000 | AID 1347165; note: potency is the fitted concentration of half-maximal effect; 0% is about no effect; nearly all actives have a fitted effect of over 70% in size
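qHTS format, multiple compound concentrations. Buffer 50 mM HEPES pH 7.5/0.01% Tween-20; 200 nM KDM5BΔAP final; 10 min compound preincubation; substrate-mix levels 12.5 µM peptide, 25 µM α-KG, 0.25 mM NAD⁺; 30 min RT; ΔRFU.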
IP6K1 inh cnf – confirmation of human IP6K1 inhibitors. shares compounds with IP6K1 inhibitor. recombinant IP6K1 kinase, ADP-Glo luminescence, 2 h. Potency, µM (doses to about 49 µM), inactives show at the highest dose activity change, negative = inhibition, actives largely listed as inhibitors. hit rate 13% among 1,200; note: potency is the fitted concentration of half-maximal effect; % is set by controls: 0 for no effect and ±100 for the full control effect; nearly all actives have a fitted effect of over 65% in size
An asterisk follows results filed as active; i = inactive; ? = inconclusive; . = not tested or not shown; ! = not confirmed by another sample; [ ] = another dose, or the depositor's remark. Unless noted, calls come from the whole dose curve; as a rule, active = well fitted curve in the direction sought with a large enough effect; inconclusive = small, poorly fitted or top-dose-only effect, or another doubt; inactive = no such curve, though single readings can be large; an effect the other way counts as inactive or inconclusive.

SMILES	SNCA viab count	SNCA expr inhib	IP6K1 inhibitor	KDM5B inh	IP6K1 inh cnf
CCOC(=O)N1CCN(Cc2nc3cc(NC(=O)C(C)C)ccc3n2C(C)C)CC1	-10%	-23%	-36*	i	6%
N#Cc1ccc(CSc2nnc(N3CCCCC3)n2-c2ccccc2)cc1	.	.	.	i	.
O=C1C[C@@H](c2ccc(O)cc2)Oc2cc(O)ccc21	-8%	.	-35*	.	?
Cc1ccc(-c2ccccc2CN2CCC(C(=O)NCCc3ccccc3)CC2)cc1Cl	3%	16%	-13	.	.
O=C(Nc1cccc(Cl)c1)c1cnc(N2CCOCC2)c2ccccc12	.	.	.	i	.
COCCn1c(CSCc2ccc(Cl)cc2Cl)n[nH]c1=S	.	.	.	i	.
NC(=O)c1cnc(N[C@@H]2CCCC[C@H]2N)nc1Nc1cccc(-n2nccn2)c1	?	.	-17	.	?
CCOc1ccc(C(=O)N2CC(COC)C3(CCNCC3)C2)cc1OCC (stereo not drawn)	-11%	6%	-3	i	.
CNC(=O)c1cccc(-c2cnc3[nH]cc(CC(=O)N(C)c4ccccc4)c3c2)c1	?	-1%[87.6 µM]	-29*	i	?
O=C(O)c1ccc2c(c1)nc(Nc1cccc(Cl)c1)c1ccncc12	-33%	?	-35*	.	?
O=C(Cc1c[nH]c2ccccc12)N1CCCC2(C1)Nc1cccnc1NC2=NC1CCCC1 (stereo not drawn)	-13%	33%	1	?	.
Cc1cc(CS(=O)(=O)c2ccccc2)cc(OCc2ccc(CN3CCC[C@@H]3CO)cc2)c1	-25%	.	-41*	.	9%
CCN(CC)S(=O)(=O)c1ccc2oc(SC(C(=O)NC3CC3)c3ccccc3)nc2c1 (stereo not drawn)	.	.	.	i	.
O=C(Nc1cccc(F)c1)c1nn(Cc2ccccc2)c(=O)c2ccccc12	.	.	.	i	.
Cc1ccc(-c2cccc(CN3CCCC3C(=O)NCc3ccc(F)cc3)c2)cc1Cl (stereo not drawn)	.	.	19	.	.
CCc1ccc(-c2noc(CCC(=O)Nc3ccccc3N3CCOCC3)n2)cc1	.	.	.	i	.
CCc1nnc(NC(=O)c2nc(S(C)(=O)=O)ncc2Cl)s1	?	?	-35*	?	-10%
COc1cc(OC)cc(-n2c(=O)c3ccccc3n(Cc3ccccc3C#N)c2=O)c1	-19%	7%	-28*	i	-14%
COc1ccc2c(c1)CN(CC=C(C)C)C(=O)CCN2CC(O)Cc1ccccc1 (stereo not drawn)	.	.	-16	.	.
CCc1nc2nccc(-c3ccc(OC)c(OC)c3)n2n1	0%	11%	-5	20µM*	.
O=C(O)c1c(F)c(F)c(F)c(F)c1Cc1ccccc1	.	.	.	i	.
CC1(NC(=O)CCc2ncc(-c3ccccc3)o2)CCS(=O)(=O)C1 (stereo not drawn)	.	.	.	i	.
COc1cccc(-c2cc(C(=O)N3CCN(Cc4ccccc4)CC3)c3cnn(C)c3n2)c1	.	.	2	.	.
O=C(NCCNCc1c[nH]c2ccccc12)c1cccs1	.	.	.	i	.
Cc1nn(-c2ccccc2)c2sc(C(=O)Nc3cccc(O)c3)cc12	?	?	-27*	i	?
SMILES	SNCA viab count	SNCA expr inhib	IP6K1 inhibitor	KDM5B inh	IP6K1 inh cnf
COCCNC(=O)c1ccc2c(=O)n(CCc3ccccc3)c(SCC(=O)CC(=O)OC)nc2c1	-3%	-20%	-25*	i	-10%
O=C(Cc1c[nH]c2ncc(-c3ccccc3)cc12)N1CCCC1	-19%[87.6 µM]	-20%[87.6 µM]	-13	?	.
Nc1c(S(=O)(=O)O)cc(Nc2ccc(Nc3nc(Cl)nc(Nc4ccc(S(=O)(=O)O)cc4)n3)c(S(=O)(=O)O)c2)c2c1C(=O)c1ccccc1C2=O	-16%	-5%	.	.	2.9µM*
c1cn(-c2ccc(-c3cscn3)cc2)c(-c2cc3n(n2)CCCNC3)n1	5%	11%	2	i	.
Cn1ncc2c(Nc3cccc(F)c3)ncnc21	4%	18%	-28*	?	?
CCN1CC2(CCN(C(=O)c3cnc4c(O)cccn4c3=O)CC2)OC1=O	?	-11%	-27*	32µM*	-6%
CN(C)c1cc(=O)c2ccnc(-c3cccc(C(F)(F)F)c3)c2o1	10%[87.6 µM]	-11%[87.6 µM]	-33*	i	?
CCn1cc(-c2ccc(C)cc2)cc1C(=O)N1CCC(C)CC1	-7%	-15%	-30*	i	?
Cc1oncc1C(=O)Nc1ccc(C(F)(F)F)cc1	0%	-22%	30	.	2%
CN1CCCC2(CCN(C(=O)CCCOc3ccccc3)C2)C1=O (stereo not drawn)	1%	19%	15	i	.
COc1ccc(Oc2nc(-c3ccccc3O)nc3ccccc23)cc1	.	.	.	i	.
CCC(=O)c1c(O)cc(O)cc1O	35%[23.9 µM]	12%[25.6 µM]	-29*	.	?
COc1ccccc1NC(=O)c1c(NC(=O)c2ccccc2Cl)sc2c1CCC2	11%	9%	-31*	i	12%
CC(=O)Nc1ccc(NS(=O)(=O)c2ccc(Cl)s2)cc1	7%	13%	-28*	i	-25%
CCOc1ccc(-c2cc(C(=O)Oc3ccc(C#N)cc3)no2)cc1	10%	-3%	-27*	?	?

High-throughput results: PubChem, National Center for Advancing Translational Sciences (NCATS)
